# Entries with a potency or affinity are not part of this list.
# Tests used:
# [1] = tested on: Staphylococcus aureus; conditions: Concentration 32 ug.mL-1;; ASSAY_TEST Inhibition of Bacterial Growth; detection method Absorption (OD600); MEDIA CAMHB; plate type 384well; NBS; CORNING #3640; time 18 hr
# [2] = tested on: Escherichia coli; conditions: Concentration 32 ug.mL-1;; ASSAY_TEST Inhibition of Bacterial Growth; detection method Absorption (OD600); MEDIA CAMHB; plate type 384well; NBS; CORNING #3640; time 18 hr
Structure (SMILES),Inhibition [1] [%],Inhibition [2] [%]
Cc1ccc(Cl)cc1NC(=O)CSc1nc2ccccc2n2c(C(C)C)nnc12,0.87,-1.5
COC(=O)c1ccc(CN(c2ccc(C)cc2)S(=O)(=O)c2ccc3nnc(C)n3c2)o1,4.75,-4.99
CCCCn1c(=O)c2sccc2n2c(CCC(=O)NCCC34CC5CC(CC(C5)C3)C4)nnc12,7.09,0.44
COC(=O)c1ccccc1NC(=O)Cn1nc2c3sc(N4CCCC4)nc3ncn2c1=O,6.17,-6.93
CCOC(=O)c1ccc(NC(=O)Cn2nc3ccc(SCc4ccc(Cl)cc4)nn3c2=O)cc1,-0.24,-11.17
Cc1ccc(Sc2nccn3c(=O)n(CC(=O)N4CCN(c5ccccc5F)CC4)nc23)c(C)c1,2.97,-4.29
Cc1ccc(-n2ccn3c(=O)n(Cc4ccccc4F)nc3c2=O)cc1C,8.2,-3.66
COc1cc(OC)c(NC(=O)Cn2nc3c(Oc4ccccc4)nccn3c2=O)cc1Cl,-15.01,-15.59
CCC(C)NC(=O)Cn1nc2n(Cc3ccco3)c(=O)c3sccc3n2c1=O (configuration not stated),7.96,2.21
Cc1ccccc1Oc1nc2ccccc2n2c(=O)n(CC(=O)Nc3cccc(C(F)(F)F)c3)nc12,7.78,2.27
COc1cccc(Sc2nc3ccccc3n3c(=O)n(CC(=O)Nc4ccc(Cl)cc4)nc23)c1,1.75,-3.52
COc1ccc(C(=O)CSc2nnc3c(=O)n(-c4ccc(F)c(F)c4)ccn23)cc1,14.04,-0.82
CCc1cccc(NC(=O)Cn2c(=O)c3nnc(C(C)C)n3c3ccccc32)c1,12.07,8.67
COc1ccc(CNC(=O)CCc2nnc3c4cc(-c5ccc(Cl)cc5)nn4ccn23)cc1OC,3.74,1.66
Cc1ccccc1CN(c1cccc(F)c1)S(=O)(=O)c1ccc2nncn2c1,-9.31,-3.51
Cc1ccc(-c2cc3c4nn(CC(=O)NC5CCCC5)c(=O)n4ccn3n2)cc1C,-0.99,-0.5
COc1cccc(-n2ccn3c(SCc4ccc(Cl)cc4)nnc3c2=O)c1,-2.27,1.4
O=S(=O)(c1ccc2nncn2c1)N(Cc1cc(F)cc(F)c1)c1ccc(F)c(F)c1,8.61,-4.86
O=C(Cn1nc2nc(Nc3ccc(F)cc3)ccn2c1=O)NCC1CCCO1 (configuration not stated),2.52,-9.11
COc1ccc(NC(=O)c2ccc3nn(CC(=O)N4CCN(c5ccccc5)CC4)c(=O)n3c2)cc1,2.28,-9.19
CSc1ccc(CNC(=O)Cn2nc3c(N4CCN(c5ccccc5)CC4)nccn3c2=O)cc1,15.59,0.69
CCc1nnc2c(S(=O)(=O)N(Cc3ccc(C)cc3)c3ccc(C(C)C)cc3)cccn12,16.04,-0.02
Cc1nnc2ccc(S(=O)(=O)N(Cc3ccccc3)c3cccc(F)c3)cn12,2.5,-6.96
Cc1oc(-c2ccccc2)nc1CSc1nc2ccccc2n2c(C(C)C)nnc12,-2.26,-5.26

Structure (SMILES),Inhibition [1] [%],Inhibition [2] [%]
Cc1ccccc1Oc1nc2ccccc2n2c(=O)n(CC(=O)NCc3ccc4c(c3)OCO4)nc12,13.3,0.04
O=C(CSc1nnc2c(=O)n(-c3ccccc3)ccn12)Nc1cccc(F)c1,13,-3.48
CCc1ccc(N(Cc2cc(F)cc(F)c2)S(=O)(=O)c2cccn3c(C)nnc23)cc1,-13.36,-0.39
COc1cccc(-n2ccn3c(SCC(=O)Nc4ccc(Br)cc4)nnc3c2=O)c1,-2.74,-7.77
CC(C)Cc1ccc(S(=O)(=O)Nc2ccc3nncn3n2)cc1,13.61,2.12
CCOc1ccc(NC(=O)Cn2nc3ccc(-c4ccc(C)c(C)c4)nn3c2=O)cc1,3.86,-6.73
CCc1nnc2c(SCC(=O)Nc3cc(Cl)ccc3OC)nc3ccccc3n12,7.98,4.84
Cc1ccc(-c2cc3c4nn(CC(=O)Nc5cccc(C)c5C)c(=O)n4ccn3n2)cc1C,13.1,-0.36
CCCCOc1ccc(-c2cc3c4nnc(SCC(=O)Nc5c(C)cccc5CC)n4ccn3n2)cc1,-40.6,-38.25
COc1ccccc1NC(=O)CSc1nnc2c(=O)n(-c3ccc(C)c(C)c3)ccn12,0.64,-7.52
Cc1cccc(NC(=O)Cn2nc3ccc(-c4ccc(Cl)cc4)nn3c2=O)c1,7.34,-1.37
CCOc1ccc(NC(=O)CSc2nnc3c(=O)n(-c4ccc(OCC)cc4)ccn23)cc1,16.17,-1.04
CCCn1c(=O)c2ccc(C(=O)NC3CCCCC3)cc2n2c(=O)n(CC#N)nc12,0.58,2.29
Cc1ccc(NC(=O)CSc2nc3ccccc3n3cnnc23)c(C)c1,-8.66,-6.3
COc1cccc(-n2ccn3c(SCc4c(F)cccc4Cl)nnc3c2=O)c1,2.96,-9.46
COc1ccc(NC(=O)c2ccc3nn(CC(=O)Nc4ccc(S(C)(=O)=O)cc4)c(=O)n3c2)cc1,11.72,-6.83
COc1ccc(NC(=O)Cn2nc3nc(N4CCOCC4)ccn3c2=O)cc1Cl,7.8,-5.98
CCCCc1ccc(NC(=O)CSc2nnc3c4cc(-c5ccc(C)cc5)nn4ccn23)cc1,10.93,0.28
COc1cccc(-n2ccn3c(SCC(=O)NCc4ccc(Cl)cc4)nnc3c2=O)c1,10.06,-3.71
CN(Cc1ccccc1)C(=O)CSc1nnc2c3cc(-c4ccccc4)nn3ccn12,11.08,-11.2
Cc1ccc(Oc2nccn3c(=O)n(CC(=O)Nc4ccccc4C(F)(F)F)nc23)cc1,6.18,0.58
Cc1ccccc1-c1noc(Cn2nc3ccc(-c4ccccc4)nn3c2=O)n1,-12.29,-7.81
CCCCN(C)C(=O)CSc1nnc2c(=O)n(Cc3ccc(F)cc3)ccn12,7.74,-2.27
O=c1c2nnc(SCc3cccc(F)c3)n2ccn1-c1ccc(Br)cc1,15.11,-3.12

Structure (SMILES),Inhibition [1] [%],Inhibition [2] [%]
Cc1ccc(Oc2nc3ccccc3n3c(=O)n(CC(=O)Nc4ccccc4C(F)(F)F)nc23)cc1,11.78,1.07
CC(C)(C)Sc1ccc2nn(CC(=O)NCc3ccc(Cl)cc3)c(=O)n2n1,1.41,-5.27
N#Cc1cccc(Cn2nc3ccc(S(=O)(=O)N4CCCCCC4)cn3c2=O)c1,10.44,-2.41
Cc1ccc(-c2cc3c4nn(CC(=O)Nc5ccccc5F)c(=O)n4ccn3n2)cc1C,-4,-9.57
CCOc1ccc(-n2ccn3c(SCC(=O)NCc4ccc(Cl)cc4)nnc3c2=O)cc1,4.19,3.75
Cc1nnc2ccc(S(=O)(=O)N(Cc3cccc(F)c3)c3cccc(Cl)c3)cn12,1.14,-14.72
Cc1cc(C)c(NC(=O)Cn2nc3c(SC4CCCCC4)nccn3c2=O)c(C)c1,12.7,-1.77
Cc1ccc(-n2ccn3c(SCC(N)=O)nnc3c2=O)cc1C,19.3,0.16
Cc1ccc(-c2ccc3nn(CC(=O)Nc4ccc(C(C)C)cc4)c(=O)n3n2)cc1C,-10.47,-13.87
COc1ccc(Cn2nc3ccc(-c4ccc(Cl)cc4)nn3c2=O)cc1F,12.92,0.48
Cc1ccccc1N1CCN(c2nccn3c(=O)n(CC(=O)NCc4cc(F)cc(F)c4)nc23)CC1,9.65,-0.75
CCc1ccc(N(Cc2ccc(C)cc2)S(=O)(=O)c2cccn3c(CC)nnc23)cc1,5.86,-4.79
CCOc1ccc(-n2ccn3c(SCC(=O)Nc4ccc5c(c4)OCCO5)nnc3c2=O)cc1,4.27,-9.56
Cc1ccc(C)c(-c2cc3c4nnc(CCC(=O)NCCc5ccc(Cl)cc5)n4ccn3n2)c1,5.83,3.02
O=C(CSc1nnc2c3cc(-c4ccc(F)cc4)nn3ccn12)Nc1ccccc1C(F)(F)F,-6.75,-13.58
COc1cccc(Sc2nc3ccccc3n3c(=O)n(CC(=O)Nc4cccc(F)c4)nc23)c1,3.13,-1.66
COc1ccc(NC(=O)Cn2nc3c(N4CCCC4)nccn3c2=O)cc1,5.17,5.65
COc1ccc(-c2cc3c4nnc(CCC(=O)NCc5ccc(OC)cc5OC)n4ccn3n2)cc1,16.19,5.82
COc1ccc(OC)c(NC(=O)Cn2nc3c4cc(-c5ccc(F)cc5)nn4ccn3c2=O)c1,7.29,-2.37
CCCCOc1ccc(-c2cc3c4nnc(SCC(=O)Nc5cccc(C(C)=O)c5)n4ccn3n2)cc1,1.68,1.11
COc1cccc(-n2ccn3c(SCc4cccc(C)c4)nnc3c2=O)c1,13.81,-5.33
CCc1cccc(NC(=O)Cn2nc3c(Sc4ccc(C)cc4C)nccn3c2=O)c1,-6.82,-19.78
CCCCOc1ccc(-c2cc3c4nnc(SCC(=O)Nc5ccccc5Cl)n4ccn3n2)cc1,3.41,-3.41

# Reference: ChEMBL document CHEMBL4513146, “CO-ADD screening of Karazin Kharkiv National University (Ukraine) compounds”
